Results reported in PubChem BioAssay (NCI).
Compounds without any hit were thinned out: in the full panel of roughly 79,000, 15% have a hit. Rule as the data show it: active = growth inhibition above about 70%; inactive = the rest.

Legend:
[1] = NCI Yeast Anticancer Drug Screen. Data for the rad50 strain (AID 155);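 also: 0% = growth of vehicle-only cultures of the same strain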; conditions: S. cerevisiae rad50 strain growth inhibition; at 50.0 µM; active compounds read high
Summary of the method: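 Growth of the mutant yeast was measured after compound exposure and referenced to vehicle-treated cultures.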

[2] = NCI Yeast Anticancer Drug Screen. Data for the mec2-1 strain (AID 157); conditions: S. cerevisiae mec2-1 strain, at 50.0 µM, active compounds read high
Summary of the method: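 Yeast mec2-1 mutant treated with compound. Readout: growth inhibition vs vehicle controls.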

[3] = NCI Yeast Anticancer Drug Screen. Data for the sgs1 mgt1 strain (AID 161);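 also: 0% = growth of cultures given vehicle only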; conditions: S. cerevisiae sgs1 mgt1 strain, at 50.0 µM, active compounds read high
Summary of the method: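 Inhibition of yeast growth, normalised to vehicle-treated controls, is reported for a strain bearing genetic alterations in DNA damage repair.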

[4] = NCI Yeast Anticancer Drug Screen. Data for the cln2 rad14 strain (AID 165);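 also: 0% = growth equal to vehicle treated cultures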; conditions: S. cerevisiae cln2 rad14 strain, at 50.0 µM, active compounds read high
Summary of the method: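 cln2 rad14 yeast strain; compound exposure; growth inhibition read vs vehicle controls.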

[5] = NCI Yeast Anticancer Drug Screen. Data for the bub3 strain (AID 167); conditions: S. cerevisiae bub3 mutant strain, at 50.0 µM, active compounds read high
Summary of the method: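 Whole-cell yeast assay. The mutant strain was incubated with compounds, and growth inhibition was determined by comparison with vehicle-treated cells.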

[6] = NCI Yeast Anticancer Drug Screen. Data for the mlh1 rad18 strain (AID 175); conditions: S. cerevisiae mlh1 rad18 strain growth inhibition; at 50.0 µM; active compounds read high
Summary of the method: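 Yeast w/ defined DNA-repair lesions; compound exposure; growth vs vehicle controls → % inhibition.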

Measured: growth inhibition

CCCCCCCS(=O)(=O)CCCCC(=O)O
inactive: [1] -17.4% | [2] -5.85% | [3] -7% | [4] -3.35% | [5] 6.7% | [6] -9.5%

CC[P+](C)(C)c1ccccc1
inactive: [1] 30.9% | [2] -0.8% | [3] 2.1% | [4] 7.55% | [5] 11.7% | [6] 2.75%

COc1ccc(Cc2c[nH]c3cc(OC)c(OC)cc23)cc1OC
inactive: [1] -22.8% | [2] -9% | [3] 18.9% | [4] -57.8% | [5] 10.1% | [6] -1.4%

CCOC(=O)/C(C)=C(/O)C(=O)OCC
inactive: [1] -45.2% | [2] -56.3% | [3] -22% | [4] -7.05% | [5] -40.2% | [6] -27.9%

CCCCCCCc1cc(=O)[nH]c(=S)[nH]1
inactive: [1] 4.05% | [2] -4.9% | [3] 0.5% | [4] -10.8% | [5] 11.3% | [6] -5.4%

CC1(C)C(=O)CCC2(C)C(OC(=O)c3ccc(C(=O)O)cc3)CCCC12 (stereo not given)
inactive: [1] -2% | [2] 37.5% | [3] 30.1% | [4] -15.4% | [5] 20.2% | [6] 18.4%

Cc1ccnc(NC(NC(=O)c2ccccc2)(C(F)(F)F)C(F)(F)F)c1
inactive: [1] 4.75% | [2] 3.5% | [3] 12.8% | [4] 23.2% | [5] -8.05% | [6] -39.5%

O=C(NCCO)c1ccc(Cl)cc1
inactive: [1] -23.6% | [2] -26.3% | [3] -30.6% | [4] 19.1% | [5] -32.4% | [6] -44.5%

O=C(Nc1ccccc1)N1CC2(CN1)CNN(C(=O)Nc1ccccc1)C2
inactive: [1] -3.35% | [2] -3.25% | [3] 15.7% | [4] -8% | [5] -3.35% | [6] -9.75%

COC(=O)c1ccc(/C2=c3\cc/c([n-]3)=C(\c3ccc(C(=O)OC)cc3)c3ccc([n-]3)/C(c3ccc(C(=O)OC)cc3)=c3/cc/c([n-]3)=C(\c3ccc(C(=O)OC)cc3)c3ccc2[n-]3)cc1.[Mn]
inactive: [1] 14.8% | [2] 23.1% | [3] 12.5% | [4] -3.65% | [5] -4.55% | [6] 53.7%

CC(=O)c1c(O)cccc1O
inactive: [1] -11.8% | [2] -13.8% | [3] -1.75% | [4] 8.7% | [5] 8.7% | [6] -3.75%

COc1ccccc1NC(=O)CCl
inactive: [1] 17.8% | [2] 24.9% | [3] 24.4% | [4] 18.8% | [5] 28.5% | [6] 36.2%

NC(=O)Nc1ccc2ccccc2c1
inactive: [1] 8.8% | [2] -9.75% | [3] 1.65% | [4] -3.95% | [5] -19.8% | [6] -5.25%

O=C1C=CC[C@H](/C=C/c2ccccc2)O1
inactive: [1] 21.6% | [2] 31.8% | [3] 28.6% | [4] 24.4% | [5] 33.5% | [6] 48.9%

COc1cc(O)c(O)cc1C(C)(C)C
inactive: [1] 35.9% | [2] 24.6% | [3] 45.4% | [4] -11.7% | [5] 36.5% | [6] -1.25%

Cn1c(=O)c2[nH]c(SCCc3ccccc3)nc2n(C)c1=O
inactive: [1] 0.65% | [2] 0.05% | [3] 6.15% | [4] -39.1% | [5] 10.3% | [6] -2.75%

C/C(=C\c1ccccc1)C(O)C(=O)c1nc2ccc([N+](=O)[O-])cc2[nH]c1=O (stereo not given)
inactive: [1] -5.55% | [2] -33.1% | [3] -11.4% | [4] 21.4% | [5] -26.4% | [6] 14.5%

C1OCC(C2OCOC2C2OCOC2C2COCO2)O1 (stereo not given)
inactive: [1] 7.8% | [2] 20.9% | [3] -5.25% | [4] -8.65% | [5] 34.9% | [6] 9.5%

Cc1ccc(SCCN)cc1
inactive: [1] 11.8% | [2] 11.9% | [3] -6.3% | [4] 2.35% | [5] -0.35% | [6] -10.2%

COC1(OC)C2(Cl)C(Cl)=C(Cl)C1(Cl)C1CCCCCC12 (stereo not given)
inactive: [1] -4.95% | [2] 2.8% | [3] 1.85% | [4] -60.7% | [5] -8.4% | [6] 8.15%
